Bioassay records: PubChem, The Scripps Research Institute Molecular Screening Center
NCOA2 inhibitor: inhibition of GAL4-SRC2 driven luciferase reporter, primary screen, SRC2 inhibitor project, cell-based, luminescence; HEK293 GAL4-SRC2 luciferase reporter; inhibition, % at 9 µM; AID 651957, 2012; Nuclear receptor coactivator 2 (Homo sapiens), Q15596; hit rate 0.17% among 370,000;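 active = inhibition above the mean inhibition of all tested compounds plus 3 SD, set per campaign, cut at about 52% in these data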;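 note: 0% = DMSO treated cells and 100% = cells given Gossypol at 36 µM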
Target sequence (Q15596 whole entry, looked up, the tested form may be a part): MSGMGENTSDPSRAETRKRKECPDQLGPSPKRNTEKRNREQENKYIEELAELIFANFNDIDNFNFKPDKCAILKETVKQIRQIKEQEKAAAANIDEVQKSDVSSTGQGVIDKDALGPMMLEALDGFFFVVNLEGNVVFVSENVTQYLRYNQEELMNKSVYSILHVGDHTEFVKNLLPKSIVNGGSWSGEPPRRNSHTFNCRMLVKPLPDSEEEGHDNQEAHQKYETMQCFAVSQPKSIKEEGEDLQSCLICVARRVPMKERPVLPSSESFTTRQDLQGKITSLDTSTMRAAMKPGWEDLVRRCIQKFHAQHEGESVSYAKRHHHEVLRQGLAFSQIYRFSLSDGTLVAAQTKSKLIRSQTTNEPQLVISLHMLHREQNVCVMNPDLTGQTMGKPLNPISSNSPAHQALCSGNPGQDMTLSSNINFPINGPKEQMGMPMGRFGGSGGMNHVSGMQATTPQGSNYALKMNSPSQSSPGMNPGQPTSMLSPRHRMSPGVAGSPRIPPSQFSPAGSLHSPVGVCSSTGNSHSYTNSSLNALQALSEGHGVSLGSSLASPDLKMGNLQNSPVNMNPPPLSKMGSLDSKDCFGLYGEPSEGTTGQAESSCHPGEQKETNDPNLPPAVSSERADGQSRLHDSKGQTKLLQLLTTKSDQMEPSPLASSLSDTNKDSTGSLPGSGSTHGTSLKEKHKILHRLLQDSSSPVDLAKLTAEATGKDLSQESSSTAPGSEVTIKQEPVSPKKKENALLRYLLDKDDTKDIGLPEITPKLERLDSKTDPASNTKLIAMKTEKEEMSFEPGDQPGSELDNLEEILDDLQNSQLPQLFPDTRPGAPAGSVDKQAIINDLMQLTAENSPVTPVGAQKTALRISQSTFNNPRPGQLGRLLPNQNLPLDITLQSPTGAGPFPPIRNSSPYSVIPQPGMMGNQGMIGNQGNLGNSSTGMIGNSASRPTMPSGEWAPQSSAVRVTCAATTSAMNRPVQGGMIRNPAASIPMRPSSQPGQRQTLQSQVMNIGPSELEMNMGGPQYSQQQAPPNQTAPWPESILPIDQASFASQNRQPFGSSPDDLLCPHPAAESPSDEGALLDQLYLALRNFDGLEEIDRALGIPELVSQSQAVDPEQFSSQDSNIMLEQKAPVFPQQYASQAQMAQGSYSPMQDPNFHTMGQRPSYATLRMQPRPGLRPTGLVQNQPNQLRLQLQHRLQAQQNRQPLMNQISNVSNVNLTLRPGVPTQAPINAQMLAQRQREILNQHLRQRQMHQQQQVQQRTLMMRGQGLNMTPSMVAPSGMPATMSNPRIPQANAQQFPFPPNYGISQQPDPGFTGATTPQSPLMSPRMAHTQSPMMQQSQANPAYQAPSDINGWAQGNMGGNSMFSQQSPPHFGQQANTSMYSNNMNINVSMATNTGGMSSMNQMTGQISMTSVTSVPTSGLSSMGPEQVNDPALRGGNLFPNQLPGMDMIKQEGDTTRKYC
GalR3 antag: GalR3 antagonists in HEK293 cells, primary screen, cell-based, fluorescence readout; Galanin receptor type 3 (Homo sapiens), O60755; inhibition, % at 3 µM; HEK293 GalR3-CNG cAMP membrane potential fluorescence; galR3 body fused to GalR1 C-terminus; AID 651719, 2012; hit rate 0.44% among 360,000;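 active = inhibition above the screen-wide average plus 3 SD, cut at about 13% in these data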;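 note: forskolin and galanin both at EC90 stimulate the cells; cAMP rise reported by CNG channel membrane potential dye signal; 0% = forskolin plus galanin with DMSO and 100% = forskolin alone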
SRC1 inh: SRC1 coactivator transcriptional activity inhibitors, primary screen, cell-based, luminescence | inhibition, % at 3.6 µM | hit rate 0.12% among 360,000 | AID 588354, 2011 | HEK293 GAL4-SRC1 luciferase reporter | Nuclear receptor coactivator 1 (Homo sapiens), Q15788;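 active = inhibition above the campaign mean plus 3 SD, with each screening campaign given its own cutoff, cut at about 60% in these data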;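 note: 0% = DMSO treated cells and 100% = gossypol at 36 µM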
NCOA3 inh: SRC3 coactivator transcriptional activity inhibitors, primary screen, cell-based, luminescence | HEK293 GAL4-SRC3 luciferase reporter | hit rate 0.17% among 360,000 | AID 588352, 2011 | inhibition, % at 3.6 µM | Nuclear receptor coactivator 3 (Homo sapiens), Q9Y6Q9;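 active = inhibition above a per-campaign cutoff, the mean of all compounds plus 3 SD, cut at about 60% in these data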;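 note: 0% = DMSO-treated cells and 100% = gossypol-treated cells at 36 µM; higher means less SRC3-driven luciferase light from the GAL4 reporter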
NR5A2 inv ag: LRH-1 (NR5A2) inverse agonists, primary screen, cell-based, luminescence, HEK293T, StAR-luciferase reporter; inhibition, % at 3.6 µM; hit rate 0.13% among 360,000; LRH-1 transfected, 24 h; Nuclear receptor subfamily 5 group A member 2 (Homo sapiens), O00482;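 active = inhibition above the mean inhibition of all tested compounds plus 3 SD, cut at about 73% in these data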;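 note: 0% = DMSO wells and 100% = reporter-only cells lacking LRH-1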
COUP-TFII inh: NR2F2 transcriptional activity inhibitors, primary screen, cell-based, luciferase reporter, HEK293T, luminescence. COUP transcription factor 2 (Homo sapiens), P24468. HEK293T NGFI-A luciferase reporter. inhibition, % at 8.6 µM. hit rate 0.7% among 370,000. AID 686940, 2013;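 active = inhibition above a per-plate cutoff, mean inhibition of test wells between control levels plus 3 SD, cut at about 38% in these data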;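 note: cells cotransfected with COUP-TFII expression vector driving the NGFI-A reporter; 0% = median of COUP-TF2 test wells and 100% = reporter-only cells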
VP16 Luc counter: Gal4-VP16 luciferase reporter inhibitors, counter-screen for COUP-TFII antagonist project, cell-based, luminescence, HEK293; shares compounds with COUP-TFII inh; hit rate 25% among 2,500; inhibition, % at 8.5 µM; in the data active = inhibition above about 13%
NR2F2 inh conf: NR2F2 transcriptional activity inhibitors, confirmation, cell-based, luciferase reporter, HEK293, triplicate; shares compounds with COUP-TFII inh; HEK293 NGFI-A luciferase reporter, luminescence; inhibition, % at 8.5 µM; hit rate 45% among 2,500; AID 687008, 2013;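 active = mean inhibition over three repeats above a set limit taken from the earlier primary screen, cut at about 38% in these data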;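 note: 100% = cells given the luciferase reporter alone without the COUP-TF2 vector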
Starred values were filed as active, the others as inactive; x = no result shown. A selection: hits, their analogues and other compounds. The true share with any hit is near 1.1%.

SMILES	NCOA2 inhibitor	GalR3 antag	SRC1 inh	NCOA3 inh	NR5A2 inv ag	COUP-TFII inh	VP16 Luc counter	NR2F2 inh conf
O=C(CCc1ccccc1)N[C@H]1[C@H](OC(=O)c2cnccn2)CCC[C@]12C(=O)N(Cc1ccccc1)c1ccccc12	6.8	x	x	x	x	5.4	x	x
COc1ccc(C(C)=O)cc1CSc1nnc(Nc2ccccc2)s1	9.4	-14.2	6.8	38.2	22.9	49.9*	3.0	36.3
Cc1ccc2[nH]c(C)c(/C=C/c3cc[n+](C)cc3)c2c1	-10.0	-10.5	13.3	16.1	54.3	41.0*	4.7	19.6
COc1ccc(NC(=O)C2Cc3c(-c4ccccc4Oc4ccccc4)ccnc3O2)cc1OC (stereo unspecified)	24.3	-7.2	16.2	13.2	9.0	64.4*	-2.2	34.9
CCCN(CCC)C(=O)C(CCC(=O)O)NC(=O)c1ccccc1 (stereo unspecified)	15.7	x	3.0	-6.0	7.3	2.7	x	x
O=C1/C(=C/c2ccccc2)CN(C(=O)CCN2CCOCC2)C/C1=C\c1ccccc1	13.3	1.2	-44.8	12.6	52.9	57.0*	34.5*	26.1
C=CCN1C(=O)[C@@H](CC(=O)NCC2CCCCC2)[C@]2(C(=O)OCC)CCCCC/C=C/12	-20.8	x	x	x	x	0.2	x	x
CC(=O)Nc1ccc(SCC(=O)c2cc(C)n(-c3ccccc3)c2C)cc1	25.7	-0.1	37.8	47.5	7.6	54.2*	22.9*	40.4*
O=C1C(N2CCOCC2)=C(n2nnc3ccccc32)C(=O)c2ccccc21	58.1*	-5.2	-19.6	24.7	19.8	39.3*	18.8*	31.2
O=C(N/N=C/c1ccc([N+](=O)[O-])o1)c1ccc2c(c1)OCO2	67.0*	-2.3	-36.1	-16.5	47.8	53.9*	45.1*	44.4*
COc1ccc(C2C(C(=O)Nc3ccc(F)cc3F)CCC(=O)N2c2ccc(OC)cc2)cc1 (stereo unspecified)	1.1	x	x	x	x	0.1	x	x
O=C(NCc1cccnc1)c1ccc(-c2ccc(F)c(F)c2)c2ccoc12	28.3	-7.3	11.2	-7.3	19.7	67.7*	3.3	49.5*
CC(Sc1nc(NCc2ccccc2)nc(N(C)C)n1)C(=O)Nc1ccccc1 (stereo unspecified)	13.0	-5.6	9.0	6.9	6.2	-2.1	x	x
COc1cc(F)ccc1CN1CCC(C(=O)Nc2ccc(Oc3ccccc3)nc2)CC1	15.8	-11.2	17.7	29.3	18.9	39.8*	2.6	21.4
CCOc1ccc(-n2c(SCC(=O)Nc3ccc(S(=O)(=O)Nc4cc(C)nc(C)n4)cc3)nnc2-c2ccco2)cc1	-16.9	x	x	x	x	-12.6	x	x
Cc1cc(C)n(-c2ccc(C(=O)Nc3cccc(S(=O)(=O)N(C)C)c3)cc2)n1	13.6	-6.0	13.3	34.2	15.8	42.7*	14.1*	38.7*
Cc1ccc(S(=O)(=O)N2CCN(C(=O)c3cc4c(C)nn(-c5ccccc5C)c4s3)CC2)cc1	34.4	-7.3	-4.8	-16.1	0.1	45.7*	9.7	30.1
COCCCNC(=O)C[C@H]1C[C@@]2(C(=O)OC)C(=C[C@H](COCc3ccccc3)O[C@@H]2C)N(Cc2ccc3c(c2)OCO3)C1=O	-13.1	-7.0	x	x	x	-10.9	x	x
CC(=O)c1ccc(NC(=O)CSc2nnc(Cn3cnc4ccccc43)o2)cc1	3.6	-4.3	-9.7	16.4	27.2	2.1	x	x
CC(C)NS(=O)(=O)c1ccc(OCC(=O)N2CCN(c3ccccc3)CC2)cc1	5.1	-3.6	-6.1	6.7	-9.3	15.5	x	x
Cn1cc(/C=C/c2cc[n+](C)cc2)c2cc(F)ccc21	x	x	5.0	19.8	6.2	x	x	x
O=C(CCC(=O)c1cccs1)OCC(=O)c1ccc(F)cc1	-2.6	-2.9	-10.6	4.5	10.9	-9.4	x	x
CCOC(=O)c1cc2c(C)n(-c3ccc(C)cc3)c(C)c2ccc1=O	-11.9	-7.0	-30.1	-30.8	-20.1	40.9*	-137.2	-19.3
O=C(NCc1cccnc1)c1c[nH]c2cc3c(cc2c1=O)OCCO3	-44.0	-6.0	-13.3	-4.2	-15.0	39.4*	-117.0	30.4
CCCCNC(=O)C1CCCN1C(=O)Nc1ccc(Cl)cc1 (stereo unspecified)	0.3	x	x	x	x	-2.3	x	x
SMILES	NCOA2 inhibitor	GalR3 antag	SRC1 inh	NCOA3 inh	NR5A2 inv ag	COUP-TFII inh	VP16 Luc counter	NR2F2 inh conf
Cn1c(=O)n(C)c2cc([N+](=O)[O-])c(N3CCN(C(=O)c4ccccc4Cl)CC3)cc21	13.8	-11.8	17.0	25.6	24.2	45.2*	-7.8	15.2
COc1cc(OC)cc(-c2cc3nc(C)c(CCC(=O)NCc4ccccc4)c(C)n3n2)c1	77.3*	-6.4	15.4	30.4	35.3	58.4*	28.6*	47.1*
CCN(CC)S(=O)(=O)c1cccc(NC(=O)c2ccc(-n3nc(C)cc3C)cc2)c1	14.4	-12.2	13.0	25.3	15.8	64.8*	9.2	32.9
CCCCCCCCN1C(=O)[C@@H](CC(=O)NCCC(C)C)C[C@@]2(C(=O)OC)C1=C[C@H](COCc1ccccc1)O[C@@H]2C	-30.8	x	x	x	x	10.7	x	x
O=C(COC(=O)c1cc(S(=O)(=O)N2CCOCC2)ccc1F)NCc1ccc2c(c1)OCO2	43.5	-3.7	-11.4	-3.6	5.2	47.0*	-8.0	-8.2
Cc1cc(/C=C2\SC(=S)N(C)C2=O)c(C)n1-c1ccccc1O	13.3	-5.1	-14.2	-7.1	-1.6	42.8*	-106.8	13.0
Cc1cc(C)cc(C(=O)OCCN(C)C2CN(Cc3cn(Cc4ccccc4F)nn3)S(=O)(=O)C2)c1 (stereo unspecified)	-5.7	x	x	x	x	-6.2	x	x
CN(Cc1c(F)cccc1Cl)C(=O)c1cccc(S(=O)(=O)N2CCN(Cc3ccccc3)CC2)c1	-4.9	-3.9	-6.5	0.0	-6.0	12.6	x	x
Cc1ccc(Cl)cc1N1CCN(C(=O)COc2ccc(S(=O)(=O)NC(C)C)cc2)CC1	-4.1	x	18.1	0.9	-11.6	38.3*	1.0	39.3*
COc1ccc2nc(NC(=O)C3CCN(S(=O)(=O)c4cccs4)CC3)sc2c1	16.8	0.2	13.9	35.7	22.3	47.7*	-4.7	23.2
COc1ccc(CN2CCN(C(=O)c3ccc(S(=O)(=O)N4CCCCCC4)cc3)CC2)cc1F	-36.6	-0.8	12.7	19.6	28.3	52.6*	-4.8	31.8
C=CCN1C(=O)[C@@H](CC(=O)NCCCN2CCCC2=O)[C@]2(C(=O)OC)CCCCC=C12	-16.2	x	x	x	x	-20.0	x	x
